Measured values published in the supplement of paper PMC8728848.
The full list was thinned out, with the strongest signals kept by preference.

Columns and labels:
Assay in all cases: glycan array binding signal (z-score within array); higher = stronger binding
Conditions in all cases: glycan notation: IUPAC condensed, linker removed
[1] = biological target: Fuc(a1-2)Gal(b1-3)GlcNAc(b1-2)Man(a1-3)[Fuc(a1-2)Gal(b1-3)GlcNAc(b1-2)Man(a1-6)]Man(b1-4)GlcNAc(b1-4)GlcNAc
Outline: (§1)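 The Consortium for Functional Glycomics database supplied 3228 glycan arrays, of which those lacking an available protein sequence were dropped. The binding signal, a within-array Z-score, was averaged across arrays of the same protein sequence and across linkers. Negative scores can be read as non-binding.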

Fuc(a1-2)Gal(b1-4)Glc = biological target: Fuc(a1-2)Gal(b1-4)Glc
Outline: as §1

[2] = biological target: Fuc(a1-2)Gal(b1-4)GlcNAc(b1-3)[Fuc(a1-2)Gal(b1-4)GlcNAc(b1-6)]GalNAc
Outline: as §1

[3] = biological target: Fuc(a1-2)Gal6S(b1-3)GlcNAc6S
Outline: as §1

[4] = biological target: Fuc(a1-2)[Gal(a1-3)]Gal(b1-4)[Fuc(a1-3)]GlcNAc
Outline: as §1

[5] = biological target: Fuc(a1-2)[GalNAc(a1-3)]Gal(b1-3)GlcNAc(b1-3)GalNAc
Outline: as §1

[6] = biological target: Fuc(a1-2)[GalNAc(a1-3)]Gal(b1-4)Glc
Outline: as §1

[7] = biological target: Fuc(a1-2)[GalNAc(a1-4)]Gal(b1-4)GlcNAc
Outline: as §1

[8] = biological target: Fuc(a1-3)[Gal(b1-4)]GlcNAc(b1-6)GalNAc
Outline: as §1

[9] = biological target: Gal(b1-4)GlcNAc(b1-2)Man(a1-3)[Gal(b1-4)GlcNAc(b1-2)Man(a1-6)]Man(b1-4)GlcNAc(b1-4)[Fuc(a1-6)]GlcNAc
Outline: as §1

[10] = biological target: Gal(b1-4)GlcNAc(b1-2)Man(a1-3)[GlcNAc(b1-4)][Gal(b1-4)GlcNAc(b1-2)Man(a1-6)]Man(b1-4)GlcNAc(b1-4)GlcNAc
Outline: as §1

[11] = biological target: Gal(b1-4)GlcNAc(b1-2)[Gal(b1-4)GlcNAc(b1-6)]Man(a1-6)[GlcNAc(b1-4)][Gal(b1-4)GlcNAc(b1-2)Man(a1-3)]Man(b1-4)GlcNAc(b1-4)GlcNAc
Outline: as §1

[12] = biological target: Gal(b1-4)GlcNAc(b1-3)Gal(b1-4)GlcNAc(b1-2)[Gal(b1-4)GlcNAc(b1-3)Gal(b1-4)GlcNAc(b1-6)]Man(a1-6)[Gal(b1-4)GlcNAc(b1-3)Gal(b1-4)GlcNAc(b1-2)Man(a1-3)]Man(b1-4)GlcNAc(b1-4)GlcNAc
Outline: as §1

[13] = biological target: Gal(b1-4)GlcNAc(b1-3)Gal(b1-4)GlcNAc(b1-3)Gal(b1-4)GlcNAc
Outline: as §1

[14] = biological target: Gal(b1-4)GlcNAc(b1-3)Gal(b1-4)GlcNAc(b1-3)Gal(b1-4)GlcNAc(b1-3)Gal(b1-4)GlcNAc(b1-2)Man(a1-3)[Gal(b1-4)GlcNAc(b1-3)Gal(b1-4)GlcNAc(b1-3)Gal(b1-4)GlcNAc(b1-3)Gal(b1-4)GlcNAc(b1-2)Man(a1-6)]Man(b1-4)GlcNAc(b1-4)[Fuc(a1-6)]GlcNAc
Outline: as §1

[15] = biological target: Gal(b1-4)GlcNAc(b1-3)[Gal(b1-4)GlcNAc(b1-6)]Gal(b1-4)GlcNAc
Outline: as §1

[16] = biological target: Gal(b1-4)GlcNAc(b1-3)[GlcNAc(b1-6)]Gal(b1-4)GlcNAc
Outline: as §1

[17] = biological target: GalNAc(b1-3)Gal(a1-4)Gal(b1-4)GlcNAc
Outline: as §1

GlcA(b1-6)Gal = biological target: GlcA(b1-6)Gal
Outline: as §1

[18] = biological target: GlcNAc(b1-3)Gal(b1-3)GalNAc
Outline: as §1

[19] = biological target: GlcNAc(b1-3)Gal(b1-4)GlcNAc(b1-3)Gal(b1-4)GlcNAc(b1-2)Man(a1-3)[GlcNAc(b1-3)Gal(b1-4)GlcNAc(b1-3)Gal(b1-4)GlcNAc(b1-2)Man(a1-6)]Man(b1-4)GlcNAc(b1-4)GlcNAc
Outline: as §1

[20] = biological target: GlcNAc(b1-3)Gal(b1-4)GlcNAc(b1-3)Gal(b1-4)GlcNAc(b1-3)Gal(b1-4)GlcNAc(b1-2)[GlcNAc(b1-3)Gal(b1-4)GlcNAc(b1-3)Gal(b1-4)GlcNAc(b1-3)Gal(b1-4)GlcNAc(b1-6)]Man(a1-6)[GlcNAc(b1-3)Gal(b1-4)GlcNAc(b1-3)Gal(b1-4)GlcNAc(b1-3)Gal(b1-4)GlcNAc(b1-2)Man(a1-3)]Man(b1-4)GlcNAc(b1-4)[Fuc(a1-6)]GlcNAc
Outline: as §1

[21] = biological target: GlcNAc(b1-4)GlcNAc(b1-4)GlcNAc(b1-4)GlcNAc(b1-4)GlcNAc(b1-4)GlcNAc
Outline: as §1

[22] = biological target: Man(a1-3)[Man(a1-6)]Man(a1-6)[Man(a1-3)]Man
Outline: as §1

[23] = biological target: Neu5Ac(a2-3)Gal(b1-4)GlcNAc(b1-2)Man
Outline: as §1

[24] = biological target: Neu5Ac(a2-3)Gal(b1-4)GlcNAc(b1-3)Gal(b1-3)GlcNAc
Outline: as §1

[25] = biological target: Neu5Ac(a2-3)Gal(b1-4)GlcNAc(b1-3)Gal(b1-4)GlcNAc(b1-3)Gal(b1-4)GlcNAc
Outline: as §1

[26] = biological target: Neu5Ac(a2-3)Gal(b1-4)GlcNAc(b1-3)Gal(b1-4)GlcNAc(b1-3)GalNAc
Outline: as §1

[27] = biological target: Neu5Ac(a2-3)Gal(b1-4)[Fuc(a1-3)]GlcNAc(b1-6)[Neu5Ac(a2-3)Gal(b1-3)]GalNAc
Outline: as §1

[28] = biological target: Neu5Ac(a2-6)Gal(b1-4)GlcNAc(b1-3)Gal(b1-4)GlcNAc(b1-6)[Gal(b1-3)]GalNAc
Outline: as §1

Neu5Ac(a2-8)Neu5Ac = biological target: Neu5Ac(a2-8)Neu5Ac
Outline: as §1

Neu5Ac(b2-6)GalNAc = biological target: Neu5Ac(b2-6)GalNAc
Outline: as §1

Binder	glycan array binding signal (z-score) [1]	glycan array binding signal (z-score) (Fuc(a1-2)Gal(b1-4)Glc)	glycan array binding signal (z-score) [2]	glycan array binding signal (z-score) [3]	glycan array binding signal (z-score) [4]	glycan array binding signal (z-score) [5]	glycan array binding signal (z-score) [6]	glycan array binding signal (z-score) [7]	glycan array binding signal (z-score) [8]	glycan array binding signal (z-score) [9]	glycan array binding signal (z-score) [10]	glycan array binding signal (z-score) [11]	glycan array binding signal (z-score) [12]	glycan array binding signal (z-score) [13]	glycan array binding signal (z-score) [14]	glycan array binding signal (z-score) [15]	glycan array binding signal (z-score) [16]	glycan array binding signal (z-score) [17]	glycan array binding signal (z-score) (GlcA(b1-6)Gal)	glycan array binding signal (z-score) [18]	glycan array binding signal (z-score) [19]	glycan array binding signal (z-score) [20]	glycan array binding signal (z-score) [21]	glycan array binding signal (z-score) [22]	glycan array binding signal (z-score) [23]	glycan array binding signal (z-score) [24]	glycan array binding signal (z-score) [25]	glycan array binding signal (z-score) [26]	glycan array binding signal (z-score) [27]	glycan array binding signal (z-score) [28]	glycan array binding signal (z-score) (Neu5Ac(a2-8)Neu5Ac)	glycan array binding signal (z-score) (Neu5Ac(b2-6)GalNAc)
truncCC1G-10077 (Coprinopsis cinerea) (protein) MHHHHHHHHPLPSPGPGWVLIQNGGTGKFLCSTPSGDIGTADGPETVYDYSVQWRFIQREYTGVYHVVNRATGAYLRQIGTSMPSIGLAEENDDELKDWWMLETYDNSEIGLASIISRWTGNVLDHYGGVSVQALDNNTENSYRSWAIIPARDWLTSFSLVNGQGGLCLAAQYAREETRLSTTANVNDFHAQWVFRKPSGSSGYTIQNKYNNHYVGGTSARWELVVCCNKYFGIRNTSTQKYLAIEDGQVTFQDQDMTDRKQCWELCSGRATDTSGNDYDLIYMDDDLLEVMIPWVGDKQGDLKHYIEKRATKKPPKDKGGWQLPAAGLIKKPKFNDIRQLLQELIEQWEWDVVNEEREQIQTLVSIDEAEARRLLGRRPHPDIVAAYQRSRSSTLFRIDRQGYFNIAGDRYVNIQGQYGDDSYFHIALPVGVRFGREQIRRFLRDSLDRSTSVTITPTTCKPPSGGPDYNRDPDSDGDNSWIKWTIAVVGTSAIKHSEL	3.72	-0.216	2.81	0.519	1.66	3.65	-0.829	-0.664	3.46	3.13	0.359	-0.119	3.74	-0.532	0.374	-0.821	-1.04	-0.242	4.61	-0.15	1.17	0.218	-0.144	0.384	2.91	-0.855	-1.07	0.244	3.72	0.521		
MRCL (Homo sapiens), NP_872425.1 (protein) ATKVHFPFHTCDLRIDGDCFMVSSEADTYYRARMKCQRKGGVLAQIKSQKVQDILAFYLGRLETTNEVTDSDFETRNFWIGLTYKTAKDSFRWATGEHQAFTSFAFGQPDNHGLVWLSAAMGFGNCVELQASAAFNWNNQRCKTRNRYICQFAQEHISRWGPGS																															-0.294	5.61
